The structures appear in SMILES notation. Calls of active or inactive are those of the source. Calls come from the whole dose curve; as a rule, active = well fitted curve in the direction sought with a large enough effect; inconclusive = small, poorly fitted or top-dose-only effect, or another doubt; inactive = no such curve, though single readings can be large or run the other way.

The nature of this assay: Validation qHTS assay for inhibitors of Activation Induced Cytidine Deaminase (AID): UDG Counterscreen signal (AID 1347427). As to conditions: biochemical UDG counterscreen, fluorescence signal; series mostly up to 115 µM. From the text:
Assay Provider (PI) Patricia Gearhart Ph.D.
National Institute on Aging
National Institute of Health (NIH), Bethesda, MD
Assay Provider (PI) Rahul Kohli Ph.D.
Perelman School of Medicine
University of Pennsylvania, Philadelphia, PA
Activation-Induced Deaminase (AID) is a cytosine deaminase which converts cytosine into uracil within stretches of ssDNA. The presence of uracil in DNA initiates a cascade of mutagenic DNA repair to introduce point mutations and DNA double strand breaks. Specific targeting of AID to the immunoglobulin heavy chain loci (Igh) promotes mutagenesis in the antibody variable region for somatic hypermutation (SHM) or switch regions leading to class switch recombination (CSR). However, AID also plays a role in accumulating unnecessary mutations across the genome. Mis-targeting of AID results in the initiation of tumor development and leads to greater drug resistance among cancer cells when continually expressed. To identify an AID inhibitor, a small molecule library will be screened in collaboration with NCATS core facility at NIH. To confirm biological function, inhibitors will be examined in an in vitro murine B-cell activation assay and subsequent secondary validation screens. Top molecules will be further screened to identify inhibitory efficacy against a wild type primary splenocytes assay. Using these approaches, we hope to identify a small molecule with great efficacy and low toxicity for use as a molecular probe to further characterize AID's intricacies, or even as a therapeutic.
A FRET based analysis of cytosine deamination, was developed to identify potential inhibitors of AID catalytic activity. This screen has two signal output, Read 1 evaluates the AID inhibition response. The second readout (Read 2) evaluates UDG response and is uses as a counterscreen to exclude false positive inhibitors. Inhibition in AID and inactivity in the UDG signal is the desired outcome for this assay.
SEQUENCE No. (e.g., 1, 2, 3, etc.); […] (e.g., Cells, Incubation, Reagent, etc.); VALUE; DESCRIPTION
1a; Reagent; 3 uL; [4/3x] 1 uM AID/2.67 U/mL UDG
1b; Reagent; 3 uL; 2 U/mL UDG
1c; Reagent; 3 uL; 1 uM AID
2a; Compound; 46 nL; Follow-up plates (0.64 uM - 10 mM)
2b; Control; 46 nL; ATA ([…] - 10 mM)
3; Time; 10 min; incubation at room temperature
5; Time; 4 hr; incubation at room temperature
6; Reagent; 4 uL; [2x] 250 mM NaOH
7; Time; 15 sec; centrifuge at 1000 rpm
8; Time; 30 min; incubation at room temperature
9a; Detection; fluorescence (Read 1: AID); EnVision (PerkinElmer) plate reader, 540 excitation and 590 emission filters
9b; Detection; fluorescence (Read 2: UDG); EnVision (PerkinElmer) plate reader, 560 excitation and 665 emission filters
NOTES (numbers refer to sequence above)
1a; Reagents were dispensed in a medium-binding black solid-bottom Greiner plates (789176F) using a BioRptr liquid dispenser. Dispense 3 uL of [4/3x] 1 uM AID (provided by Kohli lab) and [4/3x] 2 U/mL UDG (NEB M0280L) into columns 1, 2, 5 to 48.
1b; Dispense 3 uL of [4/3x] 2 U/mL UDG into column 3.
1c; Dispense 3 uL of [4/3x] 1 uM AID into column 4.
2b; 10 mM Aurintricarboxylic Acid (Sigma A1895) (ATA, 8-point, n = 2, 1:2.5 dilution in column 2) double pin-transferred (Dip Factor = 2) using the Kalypsys (Wako USA) pintool equipped with a 1536 pinhead for a [final] range of 186 nM - 114 uM.
3; Room temperature incubation.
4; Dispense 1 uL of substrate mixture from the Kohli lab [4x] […] DJC20 and [4x] 250 nM DJC23 into columns 1 to 48 .
5; Room temperature incubation.
6; Dispense 4 uL of substrate mixture [2x] 250 mM NaOH into columns 1 to 48.
7; Centrifugation step to remove bubbles.
8; Room temperature incubation
9a; Fluorescence signal (column label AID) was read using the EnVision plate reader. Excitation filter = 540(8) nm, barcode = 311; Emission filter = 590(20) nm, barcode = 217; Mirror = D555, barcode = 405.
9b; Fluorescence signal (column label UDG) was read using the EnVision plate reader. […]
For orientation: qHTS replaces the single test concentration by a dilution series.
As to `CCCCC1C(=O)N(c2ccccc2)N(c2ccccc2)C1=O`, the outcome was inactive.
For `CC(C)NCC(O)COc1cccc2[nH]ccc12` (configuration not stated), the outcome was inactive.
On to `CCN1CCC[C@H]1CNC(=O)c1cc(S(N)(=O)=O)ccc1OC`, for which the compound was called inactive.
Then `CCN(CC)CCOC(=O)c1ccc(N)cc1`, with “inactive”.
In the case of `NCCS`, the call was inactive.
Take `CCn1cc(C(=O)O)c(=O)c2ccc(C)nc21`: the compound was classed as inactive.
As for `Clc1ccc(Cn2c(CN3CCCC3)nc3ccccc32)cc1`, the call was inactive.
On to `CC(=O)CCCCn1c(=O)c2c(ncn2C)n(C)c1=O`, for which the compound was classed as inactive.
In the case of `COc1ccc(Cc2nccc3cc(OC)c(OC)cc23)cc1OC`, the call was inactive.
For `CCCNC(=O)NS(=O)(=O)c1ccc(Cl)cc1`, the outcome was inactive.
Then `Clc1ccc(C(c2ccc(Cl)cc2)n2cc[n+](CC(OCc3ccc(Cl)cc3Cl)c3ccc(Cl)cc3Cl)c2)cc1` (configuration not stated), with “inactive”; and `O=C(NCCN1CCOCC1)c1ccc(Cl)cc1`, with “inactive”; and `CCN(CC)C(=O)c1ccc(O)c(OC)c1`, with “inactive”.
For the compound `CC(=O)O[C@]1(C(C)=O)CC[C@H]2[C@@H]3C=C(Cl)C4=CC(=O)[C@@H]5C[C@@H]5[C@]4(C)[C@H]3CC[C@@]21C`, the compound was called inactive.
Consider `C[N+](C)(C)CCCCCC[N+](C)(C)C`, for which the call was inactive.
Turning to `NC(N)=Nc1nc(CSCC/C(N)=N/S(N)(=O)=O)cs1`, the compound was called inactive.
Consider `O=c1cc(-c2ccc(O)cc2)oc2cc(O)cc(O)c12`, for which the compound was called inactive.
Next, `O=C1NCC2(CCN(CCc3ccccc3)CC2)O1`: “inactive”.
On to `CC/C(=C(\c1ccccc1)c1ccc(OCCN(C)C)cc1)c1ccccc1`, for which the outcome was inactive.
For the compound `O=C(O)CCc1nc(-c2ccccc2)c(-c2ccccc2)o1`, the compound was classed as inactive.
Turning to `CC(C)(C)c1ccc(C(O)CCCN2CCC(C(O)(c3ccccc3)c3ccccc3)CC2)cc1` (configuration not stated), the result was inactive.
Turning to `CCCCCN(C)CCC(O)(P(=O)(O)O)P(=O)(O)O`, the compound was called inactive.
With `COc1ccccc1N1CCN(CCCNc2cc(=O)n(C)c(=O)n2C)CC1`, the compound was classed as inactive.
On to `CC1=C(/C=C/C(C)=C/C=C/C(C)=C/C(=O)Nc2ccc(O)cc2)C(C)(C)CCC1`, for which the result was inactive.
As for `CN(C)CCC(c1ccccc1)c1ccccn1` (configuration not stated), the compound was called inactive.
On to `CC(=O)N[C@@H](CS)C(=O)O`, for which the outcome was inactive.
Next, `CC(=O)c1ccc(S(=O)(=O)NC(=O)NC2CCCCC2)cc1`: “inactive”.
Then `O=C1NC(=O)C(c2ccccc2)(c2ccccc2)N1`, with “inactive”; and `COc1cccc(-c2cc(=O)c3ccccc3o2)c1N`, with “inactive”.
With `CC(C)OC(=O)C(C)(C)Oc1ccc(C(=O)c2ccc(Cl)cc2)cc1`, the compound was classed as inactive.
In the case of `COC(=O)[C@@H]1[C@H]2C[C@H]3c4[nH]c5ccccc5c4CCN3C[C@@H]2CC[C@@H]1O`, the call was inactive.
In the case of `Cc1cccc(C)c1OCC(C)N` (configuration not stated), the result was inactive.

The record behind these values is PubChem BioAssay (NCATS).
